Assay results from PubChem BioAssay (NCATS).
Values joined by “and” are separate entries in the source; they are usually repeats but may differ in a detail not shown here. Identical values can stand only once. Inconclusive results are not listed. The source holds several records for some structures; these can differ, active in one and inactive in another. Active and inactive are the calls of the source. Calls come from the whole dose curve; as a rule, active = well fitted inhibition curve with a large enough effect; inconclusive = small, poorly fitted or top-dose-only effect; inactive = flat fitted curve, though single readings scatter.

What was measured:
[1] = test system: CRL-7250; test: Cytotoxic Profiling of Annotated Libraries Using Quantitative High-Throughput Screening (AID 1296008); conditions: Five cell lines viability, CellTiter-Glo ATP luminescence, 48-72 h; max response: hits give low values; note: potency is the fitted concentration of half-maximal effect; for max response: % is set by controls: 0 for no effect and ±100 for the full control effect
How it was run: (§1)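 Compounds were pin-transferred onto cells and incubated 48 or 72 hr at 37 degree Celsius, 95% humidity. CellTiter-Glo was added, plates sat 10 min at room temperature, then ATP-coupled luminescence was imaged as the viability read-out.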

[2] = test system: HEK293; test: as above; conditions: Five cell lines viability, CellTiter-Glo ATP luminescence, 48-72 h; max response: hits give low values
How it was run: as §1

[3] = test system: HaCat; test: as above; conditions: Five cell lines viability, CellTiter-Glo ATP luminescence, 48-72 h; max response: hits give low values
How it was run: as §1

[4] = test system: KB-3-1; test: as above; conditions: Five cell lines viability, CellTiter-Glo ATP luminescence, 48-72 h; max response: hits give low values
How it was run: as §1

[5] = test system: NIH3T3; test: as above; conditions: Five cell lines viability, CellTiter-Glo ATP luminescence, 48-72 h; max response: hits give low values
How it was run: as §1

[6] = test system: HACAT; test: qHTS assay to identify novel small-molecules to repurpose for Merkel cell carcinoma treatment (AID 1296009); conditions: MCC and control cell lines, CellTiter-Glo viability, 72 h; note: potency is the fitted concentration of half-maximal effect
How it was run: (§2)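 Cells exposed to NPC (8-point) and MIPE (11-point) compound dilutions for 72 hr at 37 degree celsius; viability read by CellTiter-Glo luminescence, normalized to no-cell and DMSO in-plate controls.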

[7] = test system: HEK293T; test: as above; conditions: MCC and control cell lines, CellTiter-Glo viability, 72 h; at 44.8 µM (top of the series) unless noted
How it was run: as §2

[8] = test system: MCC-13; test: as above; conditions: MCC and control cell lines, CellTiter-Glo viability, 72 h; series mostly up to 46 µM
How it was run: as §2

[9] = test system: MCC-26; test: as above; conditions: MCC and control cell lines, CellTiter-Glo viability, 72 h; series mostly up to 46 µM
How it was run: as §2

[10] = test system: W2; test: qHTS profiling for inhibitors of Plasmodium falciparum proliferation (AID 504749);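 note: 0% = DMSO vehicle and full inhibition = artemisinin control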; conditions: P. falciparum in erythrocytes, SYBR Green DNA, 72 h; series mostly up to 28.7 µM
How it was run: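 P. falciparum-infected erythrocytes (0.3% parasitemia, 2.5% hematocrit final) were exposed to compounds for 72 h at 37 C in 5% CO2, then lysed with SYBR Green buffer overnight at room temperature; parasite DNA fluorescence was normalized to artemisinin and DMSO controls.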

[11] = at 44.8 µM (top of the series) unless noted
Note: nearly all actives have a fitted effect of over 60% in size.

O=C(O)CCNc1cc(N2CCc3ccccc3CC2)nc(-c2ccccn2)n1
inactive: max response [1] -1.59% and -1.08% and -1.74% | max response [2] 1.95% and -5.12% | outcome [2] | max response [3] -11.8% | outcome [3] | max response [4] -6.65% and -1.07% | outcome [4] | max response [5] -1.17% and -17.2% and -11.6% | outcome [6, 11] | outcome [7] | Potency [8] | Potency [9]

CN(C)c1nc(Cc2ccc(NC(=O)c3ccc(C(F)(F)F)cc3)cc2)nc(N(C)C)c1CC(=O)O
inactive: outcome [1] | max response [2] 3.18% | outcome [2] | outcome [3] | max response [4] 4.62% | outcome [4] | max response [5] -4.49% and 4.34% | outcome [6, 11] | outcome [7] | Potency [8] | Potency [9]

c1cc(OCCN2CCCCC2)cc(-c2n[nH]c3ccc(-c4ncn[nH]4)cc23)c1
inactive: max response [1] -3.49% | outcome [1] | outcome [3] | max response [4] -21.9% | max response [5] -3.48% and 4.45% | outcome [6, 11] | Potency [8] | Potency [9]

CN1C(=O)C(Cc2c[nH]c3ccccc23)NC1=S (stereo not given)
inactive: max response [1] 3.65% and -1.79% | max response [2] 1.8% | outcome [2] | outcome [3] | max response [4] 2.81% | outcome [4] | max response [5] -1.6% and -5.02% | outcome ([6]; at 17.4 µM (top of the series)) | outcome ([6]; at 44.8 µM (top of the series)) | outcome [7] | Potency [8] | Potency [9]

CN1CCC(COc2cnc(-c3cccc(Cn4nc(-c5cccc(C#N)c5)ccc4=O)c3)nc2)CC1
inactive: outcome [1] | outcome [2] | outcome [3] | max response [4] -7.63% | max response [5] -5.81% | outcome [6, 11] | outcome [7] | Potency [8] | Potency [9]
active: Potency [5] 16.4 µM

CCN1C[C@H](C)n2c(c(O)c3c(=O)n(Cc4ccc(F)c(Cl)c4)nc(C(=O)NC)c32)C1=O
inactive: max response [1] -6.85% | outcome [1] | max response [2] 1.12% | outcome [2] | max response [3] -5.77% and -3.93% | max response [4] 3.26% and 8.63% | outcome [4] | max response [5] 0.921% and -1.89% | outcome [7] | Potency [8] | Potency [9]

CN1c2ccccc2C(=O)N2CCc3c([nH]c4ccccc34)C21 (stereo not given)
inactive: max response [1] 4.95% | max response [2] -2.28% | max response [3] -3.12% | max response [4] 1.03% | max response [5] -8.68% | Potency [8] | Potency [9]
active: Potency [2] 1.64 µM | Potency [4] 5.17 µM

CC(C)CNc1ccnc(NCc2csc(-c3ccccc3)n2)n1
active: Potency [1] 1.3 µM | Potency [3] 16.4 µM | Potency [4] 14.6 µM | Potency [5] 23.1 µM
inactive: max response [1] -19.9% | max response [3] -4.23% | max response [5] -17.2% | Potency [9]

CC1=C(C(=O)Nc2cc3cn[nH]c3cc2F)C(c2ccc(C(F)(F)F)cc2)CC(=O)N1 (stereo not given)
inactive: max response [1] 1.25% | outcome [1] | outcome [2] | max response [3] 3.22% | outcome [3] | max response [4] 1.78% and 8.86% | max response [5] -7.07% | outcome [6, 11] | outcome [7] | Potency [9]

Cc1ccccc1-n1c(Cn2nc(-c3cccc(O)c3)c3c(N)ncnc32)nc2cccc(C)c2c1=O
active: Potency [1] 2.64 µM | Potency [8] 18.7 µM
inactive: outcome [1] | outcome [3] | max response [4] 4.26% and -1.18% | max response [5] -4.97% | outcome [5] | outcome [6, 11]

CC(C)(OCc1nn(Cc2ccccc2)c2ccccc12)C(=O)O
inactive: max response [1] 1.06% | outcome [1] | max response [2] 0.564% | outcome [2] | max response [3] 3.78% | outcome [3] | max response [4] 5.01% and 9.63% | max response [5] 2.54% and 3.58% | outcome [6, 11] | outcome [7] | Potency [8] | Potency [9]

CC1(C)CC(=O)c2c(C(F)(F)F)nn(-c3ccc(C(N)=O)c(NC4CCC(O)CC4)c3)c2C1 (stereo not given)
active: Potency [1] 0.259 µM | Potency [2] 52.6 nM and 58 nM | Potency [3] 132 nM and 231 nM | Potency [4] 0.105 µM | Potency [5] 235 nM and 184 nM

Nc1ccc(-c2ccc3ncc4ccc(=O)n(-c5cccc(C(F)(F)F)c5)c4c3c2)cn1
active: Potency [1] 0.0461 µM | Potency [2] 0.0132 µM | Potency [3] 2.64 µM and 2.91 µM | Potency [4] 4.2 nM and 65.1 nM | Potency [5] 20.9 nM and 103 nM
inactive: max response [1] -76.7%

CCOC(=O)[C@H](CCc1ccccc1)N[C@@H](C)C(=O)N1CCCC1C(=O)O (stereo not given in full)
inactive: max response [1] 3.69% | outcome [2] | outcome [3] | max response [4] 2.47% | outcome [5] | outcome [6, 11] | outcome [7] | Potency [8] | Potency [9]

NC(=O)c1ccc(N(C(N)=O)c2c(F)cccc2F)nc1-c1ccc(F)cc1F
inactive: max response [1] -5.46% and 0.374% | max response [2] -4.84% and -3.96% | max response [3] -19.1% and -25.7% | max response [4] 7.33% | outcome [4] | max response [5] 4.54% | outcome [5] | Potency [8] | Potency [9]

COc1nccc(-c2c(-c3ccc(F)cc3)ncn2C2CCNCC2)n1
active: Potency [2] 3.32 µM
inactive: max response [1] -23.7% and 3.35% | max response [2] -20% | max response [3] -7.28% and 1.1% | max response [4] -17.7% | outcome [4] | max response [5] -16.2% | Potency [8] | Potency [9]

NS(=O)(=O)c1cc(Cl)c(Cl)c(S(N)(=O)=O)c1
inactive: Potency [10] | max response [1] 0.0999% | outcome [1] | max response [3] -2.36% | outcome [3] | max response [4] 1.19% and 6.82% and 0.356% | max response [5] -19% and 0.0909% | outcome [6, 11] | outcome [7] | Potency [8] | Potency [9]

Cc1cc2c(cc1C1(c3ccc(C(=O)O)cn3)CC1)C(C)(C)CCC2(C)C
inactive: outcome [1] | max response [2] -8.08% | max response [3] -17.6% | max response [4] 4.32% | outcome [4] | outcome [5] | Potency [8] | Potency [9]

CCn1c(-c2nonc2N)nc2cncc(CNC3CCNCC3)c21
active: Potency [1] 7.31 µM | Potency [2] 10.5 µM and 2.31 µM
inactive: max response [3] -17.9% | outcome [3] | max response [4] 3.41% and -9.32% | outcome [6, 11] | Potency [8] | Potency [9]

CNC(=O)c1c(-c2ccc(F)cc2)oc2cc(N(CCO)S(C)(=O)=O)c(C3CC3)cc12
active: Potency [1] 11.8 µM
inactive: max response [1] -2.04% | outcome [2] | max response [4] -0.402% | max response [5] -17.1% | outcome [7]

COc1cc2ncnc(Nc3cc(Br)c(O)c(Br)c3)c2cc1OC
inactive: max response [1] -9.02% and 1.18% | max response [2] 0.846% | outcome [2] | max response [3] -28.8% | outcome [4] | max response [5] -4.77% | outcome [5] | outcome [7] | Potency [8] | Potency [9]

COc1nc(C)cnc1NS(=O)(=O)c1cccnc1-c1ccc(-c2nnco2)cc1
inactive: max response [1] 1.92% and 1.59% | outcome [2] | max response [3] 3.49% | outcome [3] | max response [4] -0.147% | outcome [4] | max response [5] -2.15% | outcome [5] | outcome [6, 11] | outcome [7] | Potency [8] | Potency [9]

Cc1cnc(Nc2cccc(CN3CCOCC3)c2)nc1Nc1cccc(S(=O)(=O)NC(C)(C)C)c1
inactive: outcome [1] | outcome [2] | max response [3] -19.2% | outcome [3] | max response [4] 6.82% | max response [5] -17.3% | outcome [6, 11] | outcome [7] | Potency [8] | Potency [9]
active: Potency [4] 2.31 µM

c1ccc(CNc2nc(N3CCOc4ccccc43)nc3c2CCCC3)cc1
inactive: max response [1] 3.99% | outcome [1] | max response [3] -18.6% and -15.3% | max response [4] 8.67% and -13.6% | max response [5] 3.56% | outcome [5] | Potency [8] | Potency [9]

CC1CCN(c2cc(N3CCN(C)CC3)ccc2NC(=O)c2cc(C#N)c[nH]2)CC1
inactive: outcome [1] | max response [2] 0.425% | max response [3] 2.9% | outcome [3] | max response [4] 9% and 4.39% | max response [5] 3.51% and 0.269% | outcome [6, 11] | Potency [8] | Potency [9]

CNc1nc(Nc2ccc(C(=O)N3CCOCC3)cc2OC)ncc1Cl
inactive: max response [1] 2.63% and -2.16% | max response [2] 3.56% and -22.4% | outcome [3] | max response [4] -5.95% | outcome [4] | outcome [6, 11] | Potency [8] | Potency [9]

Cc1ccc2c(c1)c1c(n2CCc2ccc(C)nc2)CCN(C)C1
active: Potency [2] 14.6 µM
inactive: outcome [1] | max response [2] -7.19% | max response [3] -15.7% | outcome [3] | max response [4] 2.15% | max response [5] 1.43% | outcome [6, 11] | Potency [8] | Potency [9]

C[C@@H](O)[C@H]1C(=O)N2C(C(=O)OCOC(=O)C(C)(C)C)=C(SC3CN(C4=NCCS4)C3)[C@H](C)[C@H]12
inactive: max response [1] 0.148% | outcome [2] | outcome [3] | max response [4] 8.8% | outcome [5] | outcome [6, 11] | outcome [7] | Potency [8] | Potency [9]

COc1ccnc(CS(=O)c2nc3ccc(OC(F)F)cc3[nH]2)c1OC (stereo not given)
inactive: Potency [10] | max response [1] 3.58% | outcome [2] | max response [3] -12.5% | outcome [3] | max response [4] -0.194% and 5.88% | max response [5] -24% | outcome [5] | outcome [6, 11] | outcome [7] | Potency [8] | Potency [9]

O=C(O)C1=NC(C(=O)O)CC(C=CN2c3cc(O)c(OC4OC(CO)C(O)C(O)C4O)cc3CC2C(=O)O)=C1 (stereo not given)
inactive: outcome [1] | outcome [2] | outcome [3] | max response [4] 2.69% | max response [5] 3.64% | outcome [6, 11] | outcome [7] | Potency [8] | Potency [9]
